Assay outcomes (PubChem)
Tau fluor cs: counter-screen for tau fibril formation inhibitors; tau K18 P301L Alexa594 fluorescence, heparin fibrillization; Potency, µM (titrated, usually from 57.7 µM), without a hit: top-dose activity change, negative = decrease; 280,000 compounds, 0.93% hits; AID 1463; further: potency means the concentration at half of the fitted maximal effect; nearly all actives have a fitted effect of over 55% in size
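Human tau K18 P301L (15 uM unlabeled, 0.24 uM Alexa 594-labeled) in 100 mM sodium acetate pH 7 with 20 uM heparin, 6 hr at 37 C. ThT 30 uM added, 1 hr ambient; Alexa 594 FP and total fluorescence read at 555/632 nm.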
G9a inh: G9a (human) methyltransferase inhibition. Q96KQ7. G9a H3K9 monomethylation, AlphaScreen, 2 h. Potency, µM (doses to about 102 µM), inactives show top-dose activity, negative = inhibition, actives largely listed as inhibitors. 350,000 compounds, 8.8% hits. AID 504332; further: potency means the concentration at half of the fitted maximal effect; nearly all actives have a fitted effect of over 75% in size
Target sequence (Q96KQ7 913-1193 limits assumed): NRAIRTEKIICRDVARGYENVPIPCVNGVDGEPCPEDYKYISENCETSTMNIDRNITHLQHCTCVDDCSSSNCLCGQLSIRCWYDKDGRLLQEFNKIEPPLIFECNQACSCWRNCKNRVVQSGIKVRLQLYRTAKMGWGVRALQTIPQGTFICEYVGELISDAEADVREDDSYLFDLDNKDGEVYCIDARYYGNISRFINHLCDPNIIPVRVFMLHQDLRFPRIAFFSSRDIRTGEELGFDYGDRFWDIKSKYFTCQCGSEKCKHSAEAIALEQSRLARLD
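AlphaScreen detection with an anti-monomethyl H3K9 antibody quantified product after a 2 h room-temperature reaction containing 500 nM biotinylated H3K9 peptide, 20 µM SAM and 20 nM enzyme, which had been preincubated 15 min with compound.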
Tau fibril FP: blocks human tau fibril formation measured by polarization; K18 P301L tau heparin fibrillization, Alexa594 FP, 6 h; Potency, µM (doses to about 57.7 µM), inactives show top-dose activity, negative = inhibition, most hits filed as inhibitors; 280,000 compounds, 0.39% hits; AID 1468; further: potency means the concentration at half of the fitted maximal effect; nearly all actives have a fitted effect of over 55% in size
Target sequence (P10636 561-689 P618L limits assumed): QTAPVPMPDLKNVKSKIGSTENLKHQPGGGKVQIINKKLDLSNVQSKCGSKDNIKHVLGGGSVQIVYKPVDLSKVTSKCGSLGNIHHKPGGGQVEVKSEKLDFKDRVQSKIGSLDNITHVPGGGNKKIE
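FP of Alexa 594-tau after heparin (20 uM) induction. Substrate: human K18 P301L, 15 uM unlabeled, 0.24 uM labeled. Buffer 100 mM sodium acetate pH 7. 6 hr, 37 C.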
Sfp inh: blocks B. subtilis Sfp PPTase activity | Q9F4F7 | Potency, µM, without a hit: largest response in the series, negative = inhibition, actives largely listed as inhibitors | 310,000 compounds, 3.5% hits | AID 1490 | Biochemical Sfp PPTase activity, qHTS;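 further: the enzyme is Sfp with the accession as filed and its product quenches rhodamine fluorescence; potency means the concentration at half of the fitted maximal effect; 0% = enzyme reaction without inhibitor and -100% = no enzyme wells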
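Fluorescence-quenching assay: 15 nM Sfp-PPTase preincubated 15 min at room temperature with compound, then 5 uM rhodamine-CoA and 12.5 uM BHQ-2-labelled YbbR peptide added. Fluorescence (ex 525/em 598 nm) read at start and after 30 min; difference gives rate.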
Tau fibril ThT: tau fibrillization inhibition (ThT binding). 270,000 compounds, 2.1% hits. recombinant tau K18 P301L, heparin-induced fibrillization, ThT fluorescence. P10636. Potency, µM (titrated, usually from 57.4 µM), for inactives: at the highest dose activity, negative = inhibition, usual class: inhibitors; further: potency means the concentration at half of the fitted maximal effect; nearly all actives have a fitted effect of over 55% in size
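ThT emission at 510 nm, taken 1 hr after adding 30 uM dye, quantifies aggregates formed when 20 uM heparin acts on human tau K18 P301L for 6 hr at 37 C.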
Coupling enz: inhibits coupling enzyme system, counter-screen for aldolase hits; activity change, negative = inhibition, % at 58.2 µM, hits read low; coupling enzyme system counterscreen, AmpLite Red fluorescence; 290,000 compounds, 0.67% hits; in the data active means activity change below about -30%
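Compounds tested against the coupling enzymes alone at 57.5 uM final; readout was AmpLite Red fluorescence (525/598 nm) after 20 min at RT.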
Numbers without * were called inactive; [ ] = another dose, or the depositor's remark. Sampled rows, rich in hits. Any-hit rate of the full collection: about 11%. Unless noted, the call rests on the fitted dose curve; in most records, active means well fitted curve in the direction sought with a large enough effect; inconclusive means small, poorly fitted or top-dose-only effect, or another doubt; inactive means no such curve, though single readings can be large; an effect the other way counts as inactive or inconclusive. Unless noted, on the % scale 0 is the no-effect control and ±100 the full control effect.

Screening COc1cccc(C2C(C(C)=O)=C(O)C(=O)N2Cc2ccco2)c1 (centres undefined) returned Tau fluor cs 6%, G9a inh -3%[12.7 µM], Tau fibril FP 0%, Sfp inh -18%, Tau fibril ThT 4% and Coupling enz -4.
Screening C[N+](C)=C1SCC(C)(/C=N/O)S1 (centres undefined) returned Tau fluor cs -8%, G9a inh 17%, Tau fibril FP inconclusive, Sfp inh inconclusive, Tau fibril ThT inconclusive and Coupling enz 3.
Screening CCCS(=O)(=O)c1nc(S(=O)(=O)c2ccc(C)cc2)c(NCc2ccccn2)s1 returned Tau fluor cs -15%, G9a inh 35µM*, Tau fibril FP -7%, Sfp inh -4%, Tau fibril ThT -11% and Coupling enz -1.
Screening O=C(Nc1sc2c(c1C(=O)O)CCCCC2)c1ccccc1 returned Tau fluor cs 8%, Tau fibril FP -3%, Sfp inh 40µM*, Tau fibril ThT 11% and Coupling enz -38*.
`CCCC(=O)OC1CCS(=O)(=O)c2sccc21` (centres undefined) gave Tau fluor cs -7%, G9a inh 6%, Tau fibril FP 2%, Sfp inh 20%, Tau fibril ThT -5% and Coupling enz -4.
Screening Cc1ccc(CNC(=O)c2ccc(-n3c(C)cc4c3CCCC4)cc2)cc1 returned Tau fluor cs -12%, G9a inh -25%[59 µM], Tau fibril FP inconclusive and Tau fibril ThT inconclusive.
`COc1ccc2[nH]c(C)c(CCN(Cc3cccs3)C(=S)Nc3ccccc3)c2c1` gave Tau fluor cs inconclusive, G9a inh inconclusive, Tau fibril FP 15%, Sfp inh -2%, Tau fibril ThT inconclusive and Coupling enz -24.
For Cc1ccc(OCCCn2ccnc2)c(Br)c1 the results were G9a inh 14µM*, Sfp inh 0% and Coupling enz 0.
N/C(=N\OC(=O)c1ccc(Cl)cc1Cl)c1ccccn1 was read as Tau fluor cs -2%, G9a inh 89µM*, Tau fibril FP -1%, Sfp inh 6%, Tau fibril ThT inconclusive and Coupling enz 0.
`O=C(CN1CCN(c2ccc(F)cc2)CC1)Nc1ccc2c(c1)OCCO2` gave G9a inh 14%, Sfp inh 13% and Coupling enz 0.
COc1cccc(NC(=O)c2sc3nc(C)c(C(=O)Nc4ccc(Cl)cc4)c(-c4ccc(Br)cc4)c3c2N)c1 was read as Tau fluor cs -18%, G9a inh -2%[59 µM], Tau fibril FP inconclusive and Tau fibril ThT -9%.
`Cc1ccc(Nc2nc(CSc3nnc(-c4ccccc4)n3C)cs2)cc1` gave Tau fluor cs -22%, G9a inh inconclusive, Tau fibril FP 11%, Sfp inh -49%, Tau fibril ThT inconclusive and Coupling enz -3.
For C[C@@H]1C[C@](C)(C(=O)c2ccco2)C=C1c1ccco1 the results were Tau fluor cs -3%, Tau fibril FP -8%, Sfp inh -5%, Tau fibril ThT -18% and Coupling enz 0.
COC(=O)c1ccc(-c2ccc(C3C4C=CCC(C)C4C(=O)N3Cc3ccccc3)c(F)c2)cc1 (centres undefined) was read as Sfp inh inconclusive and Coupling enz -2.
`Cc1nc(SCC(=O)N2c3ccccc3Sc3ccccc32)n[nH]1` gave Tau fluor cs -8%, G9a inh 11%, Tau fibril FP 8%, Sfp inh 11%, Tau fibril ThT -8% and Coupling enz 2.
`Cc1cc(C)c2cc(C#N)c(N3CCCN(C(=S)NCCCN(C)C)CC3)nc2c1` gave G9a inh -8%, Sfp inh -8% and Coupling enz 0.
C#CCN1C(=O)C(O)(CC(=O)/C=C/c2ccco2)c2ccccc21 (centres undefined) was read as Tau fluor cs 0%, G9a inh 50µM*, Tau fibril FP -1%, Sfp inh 35µM*, Tau fibril ThT -5% and Coupling enz 0.
`CCN(CC)S(=O)(=O)c1ccc(N/N=C/c2ccccc2OCC(=O)O)c([N+](=O)[O-])c1` gave Tau fluor cs -15%, G9a inh 40µM*, Tau fibril FP 11%, Sfp inh -5%, Tau fibril ThT inconclusive and Coupling enz 1.
For CC(=O)Nc1cccc(C(=O)NCc2ccc3c(c2)CCN3C(C)=O)c1 the results were Tau fluor cs 21%, G9a inh 0%[59 µM], Tau fibril FP 11% and Tau fibril ThT 12%.
`O=C(/C=C/c1ccc(Cl)cc1)Nc1nccs1` gave Tau fluor cs 1%, G9a inh -2%, Tau fibril FP 0%, Sfp inh 8%, Tau fibril ThT 6% and Coupling enz -3.
`Cc1ccc(S(=O)(=O)c2nc(-c3ccccc3)oc2SCC(=O)NCC2CCCO2)cc1` (centres undefined) gave G9a inh 45µM*, Sfp inh -4% and Coupling enz -1.
For COc1ccccc1C(=O)NC(=S)Nc1cccnc1Cl the results were G9a inh 10µM*, Sfp inh 45µM* and Coupling enz -3.
For CCOC(=O)c1cc2c(=O)n3ccccc3nc2n(Cc2ccco2)c1=NC(=O)c1cccc(OC)c1 the results were Tau fluor cs -19%, G9a inh -24%, Tau fibril FP 7%, Sfp inh 28µM*, Tau fibril ThT -16% and Coupling enz 3.
COc1cccc([C@@H]2Oc3ccc(OC)cc3C[C@H]2OC(=O)NCc2ccco2)c1 was read as Tau fluor cs -3%, Tau fibril FP 2%, Sfp inh -3%, Tau fibril ThT -5% and Coupling enz 3.
`Cc1ccc(-c2nc3s/c(=C\c4ccco4)c(=O)n3n2)cc1` gave Tau fluor cs -13%, G9a inh 50µM*, Tau fibril FP 4%, Sfp inh 2%, Tau fibril ThT inconclusive and Coupling enz 2.
`O=C(Nc1ccc(F)cc1)Nc1csc2ccccc12` gave Tau fluor cs 8.9µM*[quencher], G9a inh inconclusive, Tau fibril FP 2%, Sfp inh inconclusive and Coupling enz -9.
`CC(=O)NC1(C(F)(F)F)C(=O)Nc2c1c(=O)[nH]c(=O)n2Cc1ccco1` (centres undefined) gave Tau fluor cs 1%, G9a inh -20%[59 µM], Tau fibril FP 3%, Sfp inh -14%, Tau fibril ThT 0% and Coupling enz 1.
For Cc1ccc(-c2[nH]nc(N)c2N=Nc2ccccc2C)cc1 the results were Tau fluor cs 11µM*[quencher], G9a inh inconclusive, Tau fibril FP -5%, Sfp inh 10%, Tau fibril ThT 16µM* and Coupling enz 0.
